APOBEC3A inh: human APOBEC3A DNA deaminase inhibition. recombinant A3A, FAM/TAMRA ssDNA deamination fluorescence. P31941. hit rate 0.41% among 330,000. inhibition, % at 20 µM. AID 493011;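 active means at least 40% inhibition at 20 µM here, with at most 30% in a related deaminase screen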;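 further: plate controls were A3A with DMSO for no effect and wells lacking A3A enzyme for full effect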
Target sequence (P31941 whole entry, looked up): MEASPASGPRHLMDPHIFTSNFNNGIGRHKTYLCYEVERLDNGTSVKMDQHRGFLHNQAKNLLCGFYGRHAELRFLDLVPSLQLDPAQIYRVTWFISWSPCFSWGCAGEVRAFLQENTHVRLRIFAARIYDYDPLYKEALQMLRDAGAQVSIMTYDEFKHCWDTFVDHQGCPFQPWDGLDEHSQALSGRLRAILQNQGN
M18AAP inhibitor: PfM18AAP enzyme inhibition | recombinant PfM18AAP, H-Glu-NHMec fluorogenic cleavage | inhibition, % at 7.35 µM | AID 1822 | hit rate 1.2% among 290,000;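 active means inhibition above the campaign mean inhibition over all tested compounds plus 3 SD, cut at about 28% in these data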;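 further: 0% = plate median of test compound wells and 100% = 2 mM ZnCl2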
APOBEC3G inh: inhibitors of human APOBEC3G DNA deaminase | Q9HC16 | recombinant A3G, ssDNA deamination FAM/TAMRA fluorescence | inhibition, % at 20 µM | hit rate 0.28% among 330,000;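 active means inhibition of at least 40% at 20 µM, with no more than 30% in the related APOBEC3A deaminase screen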;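 further: plate controls were DMSO wells with A3G for no effect and wells lacking A3G enzyme for full effect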
Target sequence (Q9HC16 whole entry, looked up): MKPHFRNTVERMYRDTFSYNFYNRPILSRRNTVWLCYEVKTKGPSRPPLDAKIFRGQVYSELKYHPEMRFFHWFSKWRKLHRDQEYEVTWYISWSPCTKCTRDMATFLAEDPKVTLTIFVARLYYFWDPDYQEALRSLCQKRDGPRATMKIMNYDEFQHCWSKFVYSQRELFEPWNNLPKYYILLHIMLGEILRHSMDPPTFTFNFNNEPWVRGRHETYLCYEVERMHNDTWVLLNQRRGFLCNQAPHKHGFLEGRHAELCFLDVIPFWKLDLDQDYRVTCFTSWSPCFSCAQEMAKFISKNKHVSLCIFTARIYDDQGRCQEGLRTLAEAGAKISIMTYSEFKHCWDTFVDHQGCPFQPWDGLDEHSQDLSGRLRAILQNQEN
CendR NRP1 mod: modulators of CendR peptide binding to human neuropilin-1; O14786; inhibition, % at 25 µM; hit rate 0.85% among 360,000; FAM-RPARPAR peptide binding to NRP-1, fluorescence polarization;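 active means inhibition or corrected inhibition above about 18%, plus a signal ratio from 0.5 to 1.5, limit read from the data, passing the limit was not always enough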
ALR inh: inhibitors of human sulfhydryl oxidase ALR; P55789; purified ALR, DTT oxidation, H2O2 HRP-luminol luminescence; hit rate 3.8% among 290,000; inhibition, % (test concentration not listed);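 active means mean replicate inhibition above about 79%, with every replicate also reaching it, limit read from the data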
CR mimetic SO: caloric restriction mimetics inhibiting age-related superoxide in yeast. S. cerevisiae aged cells, superoxide DHE fluorescence; hits give low values. superoxide response (% of plate mean), % at 10 µM. hit rate 0.18% among 330,000. AID 2690;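 active means superoxide response under a set limit, about three screen SD below normal, cut at about 65% in these data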;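 further: yeast aged for seven days with compound at 30 °C before DHE staining; 100% = average MFI of all compound-treated wells on the plate with controls excluded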
The depositor's hits bear a star; . = not tested or not shown. This is a sample that favours compounds with a hit; in the whole collection about 5.2% have one here.

SMILES | APOBEC3A inh | M18AAP inhibitor | APOBEC3G inh | CendR NRP1 mod | ALR inh | CR mimetic SO
CC(C)N=C(NC(C)C)N1CC1 | . | . | . | 1 | . | .
O=S(=O)(NC1CCCC1)OCC(Cl)(Cl)Cl | -4 | -13 | -5 | 9 | -4 | 99
CN1C(=O)c2ccccc2NC(=O)[C@]12O[C@@H]2c1ccccc1 | -1 | 4 | -5 | -24 | 98* | 85
O=C(c1ccc2c(c1)N(Cc1ccc(F)cc1)CCS2)N1CCC2(CC1)OCCO2 | 0 | 7 | -2 | -8 | 82* | 96
O=c1c2ccccc2nc(-c2ccco2)n1-c1nccs1 | -1 | -1 | -2 | 6 | -2 | 106
Cc1ccc(-n2c(=S)[nH]c3ccccc3c2=O)cc1C | . | . | . | 4 | . | .
O=C1C=C(N2CC2)c2ccccc2C1=O | . | . | . | 25* | . | .
O=C(COc1ccccc1Cl)N1CCCC(N2CCN(c3ccc(F)cc3)CC2)C1 (stereo unspecified) | -3 | -4 | -6 | 1 | 10 | 91
Cc1ccc2c(c1)C1CN(C)CCC1N2C(=O)c1cccs1 (stereo unspecified) | -1 | -4 | 2 | -3 | 0 | 79
Cc1cccc(N2C(=O)NC(=O)/C(=C\c3cc(C)n(-c4sc5c(c4C#N)CCCC5)c3C)C2=O)c1C | 5 | 17 | 4 | -140 | 8 | 46*
CC(=O)N(C)CC#CCN1CCC(O)CC1 | -3 | . | -10 | 37* | -15 | 113
CNCC(=O)c1ccccc1 | 1 | . | -4 | -32 | 13 | 86
Cc1ccccc1N1C(=O)NC(=O)/C(=C\c2cc(Br)c(N3CCOCC3)o2)C1=O | 5 | 41* | 2 | -98 | 59 | 98
Cn1cnc([N+](=O)[O-])c1Sc1ccc([N+](=O)[O-])cc1 | -5 | -2 | -14 | -5 | 97* | 95
CN1C(=O)NC(=O)/C(=C/c2ccc([N+](=O)[O-])o2)C1=O | 66 | 20 | 31 | . | -70 | 92
c1ccc(Nc2ccc3ccccc3c2)cc1 | . | . | . | 0 | . | .
CCN(CC)C(=O)c1ccc2c(c1)C1C=CCC1C(C(=O)O)N2 (stereo unspecified) | 81 | 19 | 56 | 45* | -33 | 96
O=C1C2CCN(CC2)[C@@H]1Cc1ccc2ccccc2c1O | -2 | -2 | -5 | 10 | 81* | 106
CC(C)(C)n1nnnc1C(c1cccc2ccccc12)N1CCC2(CC1)C(=O)NCN2c1ccccc1 (stereo unspecified) | . | . | . | 8 | . | .
CCN(C(=O)COC(=O)c1cc(C)n(C2CC2)c1C)c1ccccc1 | -4 | . | -3 | -4 | 15 | 111
Cc1cc2c(C(C)C)c(O)c(O)c(C=O)c2c(O)c1-c1c(C)cc2c(C(C)C)c(O)c(O)c(C=O)c2c1O | . | 32* | . | -65 | . | .
CC12Cc3cnoc3C=C1CCC1C2CCC2(C)C1CCC2(C)O (stereo unspecified) | . | . | . | 9 | . | .
CC1CN=C(Nc2ccc(N(C)C)cc2)S1 (stereo unspecified) | -2 | 2 | -6 | -4 | 89* | 116
CCC(=NCc1ccco1)c1c(O)n(-c2ccccc2)c(=O)[nH]c1=O | -2 | 10 | -1 | 6 | -4 | 114
Nc1ccccc1Cl | -2 | . | -10 | 2 | -10 | 120
SMILES | APOBEC3A inh | M18AAP inhibitor | APOBEC3G inh | CendR NRP1 mod | ALR inh | CR mimetic SO
COc1ccc(-c2nc(CSCC(=O)N3CCC4(CC3)OCCO4)c(C)o2)cc1OC | -6 | 2 | -4 | 3 | 100* | 102
Fc1ccc(CNCCc2ccc3c(c2)OCO3)cc1 | -5 | -8 | -1 | -2 | -4 | 93
O=C(O)CCn1cc(C=C2C(=O)NC(=O)NC2=O)c(-c2ccc(Br)cc2)n1 | -2 | -3 | 0 | -34 | 87* | 101
N#Cc1cc(F)c(N2CCNCC2)cc1Cl | 0 | -7 | -5 | 15 | 93* | 94
NC(=S)N/N=C/c1coc2ccccc2c1=O | -5 | 29* | -9 | 1 | -1 | 109
Cn1c(O)c(C(=Nc2ccccc2)SCc2ccc(Cl)cc2)c(=O)n(C)c1=O | -2 | 6 | 2 | -6 | 98* | 95
COC(=O)C1=C(c2ccc(F)cc2OCc2ccccc2)C[C@@H]2CC[C@H]1N2C(=O)NCc1ccccc1OC | -5 | . | -11 | 14 | -3 | 100
O=C(NC1(C(F)(F)F)Oc2ccc(Cl)cc2O1)N1CCC2(CC1)OCCO2 (stereo unspecified) | -2 | 98* | -6 | -1 | 99* | 96
COc1ccc(CCn2c(O)c(/C=N/N3CCOCC3)c(=O)[nH]c2=O)cc1OC | -2 | 1 | -2 | 3 | 30 | 94
COc1cc(C(CN)CC(=O)O)ccc1O (stereo unspecified) | -5 | 5 | -4 | 6 | . | 99
C[C@]12CCC3C(CC[C@H]4C[C@H](OC(=O)c5cccnc5)CC[C@]34C)C1CCC2=O (stereo partly specified) | -4 | . | -12 | 5 | 1 | 114
COc1ccc(N2CCN(C(CNC(=O)Oc3ccccc3)c3cccnc3)CC2)cc1 (stereo unspecified) | 4 | 1 | 5 | 5 | 85* | 95
CN1C2CCC1CC(OC(=O)c1ccc(Cl)cc1)C2 (stereo unspecified) | -5 | 4 | -7 | -5 | 0 | 87
O=c1[nH]c(=O)n(Cc2ccc(F)cc2)c(O)c1/C=N/Nc1ccccc1 | -3 | 9 | 7 | 0 | 99* | 98
COC(=O)CSC1=NP(=S)(SCC(=O)OC)N2CCCC2=C1C#N (stereo unspecified) | -1 | 11 | -3 | 2 | 98* | 96
Nc1ccc(CCN2CCCC2)cc1 | -1 | -3 | -7 | 12 | -7 | 94
COC(=O)C1=C(c2ccc(OC(F)(F)F)cc2)C[C@@H]2CC[C@H]1N2C(=O)NCCO | -5 | . | -10 | 7 | 1 | 107
Cc1ccc(C(O)(c2ccc(C)c(C)c2)C2CN3CCC2CC3)cc1C (stereo unspecified) | -1 | 2 | -5 | 6 | -38 | 95
CC(C)Nc1ccc(Nc2ccccc2)cc1 | -1 | . | 1 | 12 | 99* | 102
CN1CCC(c2c[nH]c3ccc(O)cc23)CC1 | . | . | . | 4 | . | .
CCCCn1c(=O)c(C(=O)NCc2ccc(Cl)cc2)c(O)c2ccccc21 | -4 | -3 | -2 | -7 | -1 | 89
O=C(CCc1ccccc1)N1Cc2cc(N3CCOCC3)ccc2-n2nncc2C1 | . | . | . | 6 | . | .
COc1ccc(C(=O)C(C)(C)NO)cc1 | 4 | -3 | -3 | 29* | -1 | 96
CC1(C)CN=C(Nc2ccc(F)c(Cl)c2)S1 | -2 | 2 | 0 | 27* | 2 | 104
CCOC(=O)c1ccccc1C(=O)OCC | -4 | . | -4 | 44* | -13 | 91
N/C(=N\N=C/c1ccc(-c2ccc(O)c(C(=O)O)c2)o1)N[N+](=O)[O-] | 98 | 31* | 75 | -32 | 38 | 92
CN(C)c1ccc(N=Cc2c(O)n(CCC3=CCCCC3)c(=O)[nH]c2=O)cc1 | 0 | 7 | -9 | 61* | -16 | 92
